Among all 69,000 compounds or so, about 950 (1.4%) showed an effect of 50% or more. Shown is part of a subset that was picked to be rich in strong results.

Consider 90 compounds from ChEMBL document CHEMBL3988442, “University of Dundee, Small-Polar-MMV Screening Library” (2021).

The test system of this experiment is Mycobacterium tuberculosis. In words: Cornell M. t heat shock assay. Further: in the data most compounds retested in dose-response had high values. Format: functional, organism-based. Also noted: dose or concentration left out as unconfirmed.
As for `O=C(Nc1ccc(N2CCCCC2)nc1)N1CCc2sccc2C1`, the “Percent Effect” value was 18.45%. The value for `Cc1ccc(N2CC[C@@H]3[C@@H]2CCN3C(=O)Cc2cccs2)nn1.O=C(O)C(F)(F)F` was 1.861%; that for `CC/N=c1\nc(NCC)nc2n1C(O)(Nc1cccc(C)c1C)CS2` (stereo not given) was 59.58%. The value for `Cc1ccc(CC(=O)N2CC[C@@H]3CN(CCN(C)C)CCO[C@@H]3C2)cc1.O=C(O)C(F)(F)F.O=C(O)C(F)(F)F` was -3.479%.

Take `O=S1(=O)C[C@@H]2[C@H](C1)N(Cc1cc(Cl)cc(Cl)c1)CCN2CCO`: the “Percent Effect” value was found to be -5.541%. In the case of `Cc1cc(=O)[nH]c(-n2nc(-c3cccs3)cc2N)n1` it was 94.15%; in that of `Cc1nc(C2CCCN2Cc2cc(Cl)c3c(c2)OCO3)no1` (stereo not given), 23.975%; in that of `CCc1cc(CN2C[C@H]3CC[C@@H]2CN(C2Cc4ccccc4C2)C3)on1`, 30.93%. The value for `Cc1ccc(C(=O)N2CCC3(CC2)COC(COc2cccnc2)C3)o1.O=C(O)C(F)(F)F` (stereo not given) was -31.88%; that for `CN(C)c1ccc(NC(=O)NCC2CCOC2)cn1` (stereo not given) was 74.68%.

In the case of `CNC(=O)[C@@H]1C[C@H]2CN(Cc3ccco3)C[C@H]2N1C.O=C(O)C(F)(F)F.O=C(O)C(F)(F)F`, the “Percent Effect” value was determined as -19.75%.

As to `Clc1cc(CN2CCCN3CCCC3C2)c2ncccc2c1` (stereo not given), the “Percent Effect” value came out at 99%. The value for `CC(CCSc1ccccc1)N1CCCN(C(N)=O)CC1` (stereo not given) was 30.42%. As for `CCc1noc(CSc2n[nH]c(-c3ccccn3)n2)n1`, the “Percent Effect” value is recorded as 92.11%. The value for `CC(C)NC(=O)N1CCc2ncc(CN3CCOCC3)n2CC1.O=C(O)C(F)(F)F` was -16.24%; that for `O=C(O)C(F)(F)F.O=C(c1ccc(F)cc1)N1CC[C@H]2[C@H]1CCN2CC1CC1` was -18.24%; that for `c1csc(CCNc2nc(-c3ccncc3)nc3c2CCNCC3)c1` was 10.45%. In the case of `COc1ccccc1N1CCC(NCc2c(C)noc2C)C1` (stereo not given) it was -23.49%; in that of `O=C(O)CC(O)(CC(=O)O)C(=O)O.O[C@@]1(c2ccccn2)CC[C@H]2CN(Cc3cccc(Cl)c3Cl)C[C@H]21`, 14.33%; in that of `Cl.c1ccc(CNc2cc(C3CCCNC3)ccn2)nc1` (stereo not given), 18.31%.

As to `O=C(c1ccco1)N1CCC(n2nc(-c3ccco3)ccc2=O)CC1`, the “Percent Effect” value was 18.57%. In the case of `COc1ccc(OC)c(C2CCN(c3ccc4cc[nH]c4n3)C2)c1` (stereo not given) it was 103.8%; in that of `CC1CCN(c2ncc3c(n2)CN(C2CCS(=O)(=O)C2)C3=O)CC1` (stereo not given), -20.34%; in that of `CCOCc1cnc2n1CCN(C(=O)Cc1cccs1)C2C` (stereo not given), -15.31%.

On to `O=C(NC[C@]12COC[C@H]1CN(Cc1nccs1)C2)c1cscn1.O=C(O)C(F)(F)F`, for which the “Percent Effect” value is given as 1.78%. In the case of `O=C(N1CCOCC1)N1C(CN2CCOCC2)[C@]2(O)CC[C@H]1CC2` (stereo not given in full) it was 2.205%; in that of `Cc1ccc(C(=O)N2CCc3c(CN4CCCC4)nn(C)c3C2)cc1C.O=C(O)C(F)(F)F`, -28.38%. Regarding `CC1=N[C@@]2(CC[C@@H]3CNC[C@@H]32)C(=O)N1CC(C)C.O=C(O)C(F)(F)F`, the “Percent Effect” value is -9.466%.

Regarding `CC(C)(C)c1n[nH]c(C2CN(CCc3ccncc3)CCO2)n1` (stereo not given), the “Percent Effect” value was 12.04%. For the compound `CC(Cn1cccn1)NCc1csc(-c2cccs2)n1` (stereo not given), the “Percent Effect” value came out at 54.31%. In the case of `O=C(Nc1ccccc1)[C@H]1C[C@@H]2CN(S(=O)(=O)c3ccccc3)C[C@H]1O2` it was 3.672%. The value for `Cc1cc(CN(C)CCC(O)c2ccccc2)no1` (stereo not given) was 50.59%; that for `COc1cccc(C(O)CNC(=O)CC2CCCCC2)c1` (stereo not given) was 9.16%.

Turning to `CC(C)CN1CC[C@H](c2nnc(COc3ccc(F)cc3)o2)C1`, the “Percent Effect” value is recorded as 15.46%.

With `CCn1nc(C)cc1C(=O)N1C[C@H]2CCC[C@@]2(COc2ccccn2)C1.O=C(O)C(F)(F)F`, the “Percent Effect” value is listed as -22.73%. The value for `c1ccc(-c2nc(CNCCn3cccn3)cs2)cc1` was 37.88%; that for `Cc1ccc(O[C@@H]2C[C@H]3CN(c4ncc(F)cn4)CCN3C2)cc1.O=C(O)C(F)(F)F.O=C(O)C(F)(F)F` was 19.77%. In the case of `O=C(O)C(F)(F)F.O=C(O)C(F)(F)F.c1cc(COC[C@]23COC[C@H]2CN(CC2CCC2)C3)ccn1` it was -30%; in that of `c1ccc(OCCNCc2cccs2)nc1`, -4.17%; in that of `CC(C)c1nc(CN2CCCCC2)cs1`, 0.8394%. The value for `CC(C)CNc1nc(C(=O)/N=c2\[nH]nc(C(C)(C)C)s2)cs1` was 29.68%; that for `CCc1cc(=O)n(CC(=O)NCC2CCCO2)c(-c2cccc(F)c2)n1` (stereo not given) was 19.5%. With `Cc1ccsc1CN(Cc1cccnc1)C1CC(C)(C)NC(C)(C)C1.O=C(O)CC(O)(CC(=O)O)C(=O)O`, the “Percent Effect” value is -32.2%.

`CC(C)(C)c1ccc(OCC(=O)O)c(CN2C[C@H]3C[C@H](O)C[C@H]3C2)c1`: the “Percent Effect” value is -6.021%. The value for `CN(C)[C@H]1CCN(c2ccnc(C(=O)NCc3ccco3)c2)C1` was 19.62%. Consider `CCN(CC)c1ccc(NS(=O)(=O)c2cnn(C)c2)cn1`, for which the “Percent Effect” value is recorded as -23.7%. In the case of `COc1cc(C(=O)Nc2nc(C)no2)cc(OC)c1Br` it was 104.3%; in that of `CC(C)CCNC(=O)c1csc(NC2CC2)n1`, 43.35%; in that of `CC(NC(=O)OC(C)(C)C)c1nnc(S(=O)(=O)Cc2ccc(Cl)cc2)o1` (stereo not given), 103.1%. In the case of `O=C(c1cccc2cccnc12)N1CC[C@@]2(CCCO2)[C@@H](O)C1` it was 50.53%; in that of `O=C(NCCOCCO)c1cccnc1Oc1ccc(Cl)cc1`, 43.92%; in that of `COc1ccccc1CN(CCCn1ccnc1)CC1CCOC1.O=C(O)CC(O)(CC(=O)O)C(=O)O` (stereo not given), 0.5182%.

`COCCN1CCN(CCS(=O)(=O)C(F)(F)F)CC1C` (stereo not given): the “Percent Effect” value was 105.5%. The value for `COc1ccc2[nH]cc(C(=O)CNc3nccs3)c2c1.I` was 0.8623%; that for `Cc1cccc(CN2CCOCC3(CCN(C4CCOCC4)C3)C2)c1.O=C(O)C(F)(F)F.O=C(O)C(F)(F)F` (stereo not given) was -7.998%.

For the compound `CC(=O)N1CC[C@H]2OCC[C@@]2(C(=O)NCc2cnc(C)cn2)C1`, the “Percent Effect” value stood at 51.19%. The value for `Cn1ccnc1CN1CCC2(CC1)COC2.O=C(O)C(F)(F)F` was 6.701%; that for `COCc1ccc(C(=O)N2CCC(c3cc4nccnc4[nH]3)CC2)cc1` was 64.38%. As to `CCCc1nnc(C(=O)N(C)Cc2ccc(OC)cc2)o1`, the “Percent Effect” value stood at -0.8003%. In the case of `CN(C)CCOCc1nnc2n1CCN(Cc1ccoc1)CC2.O=C(O)C(F)(F)F.O=C(O)C(F)(F)F` it was -36.04%. With `CS(=O)(=O)N[C@@H]1CCO[C@]2(CCN(C(=O)c3cscn3)C2)C1`, the “Percent Effect” value is -9.704%. As to `NC(=O)N1CC[C@H](O)[C@@H]1Cc1cccnc1.O=C(O)C(F)(F)F`, the “Percent Effect” value came out at -3.918%. Consider `CC(C)NC(=O)CC1COC2(CCN(Cc3ccccc3)CC2)C1.O=C(O)C(F)(F)F` (stereo not given), for which the “Percent Effect” value was -5.683%. The value for `Cc1cc2n(n1)CC(CNC1CCN(Cc3ccccc3C)CC1)CN2` (stereo not given) was 13.82%; that for `Cc1ccc(C(C)NC(=O)CSCC(N)=O)cc1` (stereo not given) was 15.53%.

Consider `Cc1cc(C(F)(F)F)nc(CNc2cc(C)nc3cc(C)nn23)n1`, for which the “Percent Effect” value was 65.55%. The value for `O=C(c1ccoc1)N1CCn2cnc(COCC3CC3)c2C1` was 1.475%; that for `c1cnn(CC2CN(Cc3nc(-c4ccsc4)no3)CCO2)c1` (stereo not given) was -8.346%. The value for `O=C(C1CCC1)N1CC[C@H](O)[C@@H]1Cc1cccnc1.O=C(O)C(F)(F)F` was 0.09339%; that for `Cc1cccc(CN2C(=O)CC[C@@H]3[C@H]2CCN3Cc2ccc(C)s2)n1.O=C(O)C(F)(F)F.O=C(O)C(F)(F)F` was 6.515%.

On to `CCN1CCC2(CC1)CC(NC(=O)c1c[nH]cn1)c1ccccc1O2` (stereo not given), for which the “Percent Effect” value was 11.74%. The value for `Cc1noc(C)c1CN1CCCCC1c1nc(-c2ccccc2)no1` (stereo not given) was -13.3%. Regarding `Cn1cc(CN2CCCC(O)C2)c(-c2ccccc2F)n1` (stereo not given), the “Percent Effect” value was 14.46%. Take `O=C(O)C(F)(F)F.O=C1COC2(CCN(C(=O)c3ccoc3)CC2)CN1Cc1ccccn1`: the “Percent Effect” value is given as -25.96%. In the case of `CCCn1cc(NC(=O)c2cccc(CN3CC=CC3)c2)nn1` it was -7.923%; in that of `O=C(O)C(F)(F)F.O=C(O)C(F)(F)F.O=C(c1ccncc1)N1CC[C@@H]2CN(C3CCOCC3)CCO[C@@H]2C1`, 7.278%; in that of `CC(C)Cc1cc(NC(=O)c2ccccn2)n(C)n1`, 64.59%. With `CC(C)c1cnc(CN(C)C2CCN(CCc3ccccn3)C2)o1` (stereo not given), the “Percent Effect” value was -13.05%.

`O=C1CC(NCc2ncc[nH]2)CN1CCc1cccc(Cl)c1` (stereo not given): the “Percent Effect” value is listed as 14%. As for `COc1ccc(C)cc1CN1CCN(Cc2nccn2C)CC1`, the “Percent Effect” value is reported as 1.633%. The value for `c1ccc2nc(N3CCOC(Cn4cncn4)C3)cnc2c1` (stereo not given) was -13.9%. In the case of `CC(=O)NCCc1cc2nc(-c3ccncc3)ccn2n1` it was 1.137%; in that of `COC[C@]12COC[C@H]1CN(Cc1ccc3c(c1)OCO3)C2.O=C(O)C(F)(F)F`, -2.808%. In the case of `N#CC1(C(=O)NCCCNc2ccc(C(F)(F)F)cn2)CCCC1`, the “Percent Effect” value is on record as 102.8%. The value for `COCCN(Cc1sccc1C)Cc1nccn1CCOC` was -20.4%; that for `O=C(O)C(F)(F)F.O=C(O)C(F)(F)F.c1cc(CN2C[C@@H]3OCCN(CC4CCCO4)[C@@H]3C2)cs1` (stereo not given in full) was -21.3%.

For the compound `OC(CN(Cc1ccccc1)Cc1ccccn1)c1cccs1` (stereo not given), the “Percent Effect” value is 66.35%.

Consider `NC(=O)N1C[C@H]2CN(Cc3nccs3)C[C@H]2C1.O=C(O)C(F)(F)F`, for which the “Percent Effect” value is recorded as -3.349%. In the case of `Cl.Cn1ccnc1N1CCN(C(=O)Cc2ccccc2)CC1` it was -7.185%; in that of `O=C(O)C(F)(F)F.c1cc(CN2C[C@H](OCC3CCOCC3)[C@H]3COC[C@H]32)cs1`, 11.94%.
